The supplement of paper PMC10849652
Targets with a hit are over-represented here; the source holds about 8,800 in all. About 0.5% of all pairs of compound and target were hits.

Key:
Assay in all cases: log2 fold change, soluble protein after heating vs DMSO (PISA); higher = thermal stabilisation; K562 lysate, 10 uM; active = over 0.2 and 3.5 SD of the protein, either way, in both replicates (recomputed)
[1] = compound: C#Cc1cccc(Nc2ncnc3cc(OCCOC)c(OCCOC)cc23)c1 [erlotinib]
In short: (§1)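 Thermal stability, expressed as log-two fold change relative to solvent controls, is given from duplicates. Crude K562 extract in PBS pH 7.4 with 1 mM MgCl2, at 1 mg/mL protein, was treated with 10 μM compound for 30 min and heated in aliquots for 3 min across 48°C-58°C. After pooling, adjustment to 0.5% NP-40 at 4°C and centrifugation at 21,000xg for 90 min, supernatant protein was measured by TMTpro 16plex LC-MS/MS with channel sums equalised.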

[2] = compound: C/C(=N\NC(=O)C1=CC(=CC=C1)S(=O)(=O)N2CCOCC2)/C3=C(C=CC(=C3)Cl)O
In short: as §1

[3] = compound: C1=CC(=CC=C1C2=NC3=C(N2)C=C(C=C3)C(=O)N)OC4=CC=C(C=C4)Cl
In short: as §1

[4] = compound: C1=CC2=C(C=CC(=C2)/C=C\3/C(=O)NC(=NCC4=CC=CS4)S3)N=C1
In short: as §1

[5] = compound: C1=CC2=NC=CN=C2C=C1/C=C/3\C(=O)NC(=O)S3
In short: as §1

[6] = compound: C1=CC=C(C=C1)C2=NC(=C(N2)C3=CC=NC=C3)C4=CC(=C(C=C4)Cl)O
In short: as §1

[7] = compound: C1=CC=C2C(=C1)C3=NNC4=CC=CC(=C43)C2=O
In short: as §1

[8] = compound: C1CCN(C1)C(=O)NC2=CC=CC(=C2)NC3=NC=C(C(=N3)NCCC4=CN=CN4)Br
In short: as §1

[9] = compound: C1CN(CCC1(CC2=CC=C(C=C2)Cl)N)C3=NC=NC4=C3C=CN4
In short: as §1

[10] = compound: C1COCCN1CCN2C3=CC=CC=C3N=C2NC(=O)C4=CC(=CC=C4)[N+](=O)[O-] [IRAK-1-4 Inhibitor I]
In short: as §1

[11] = compound: C=CC(=O)N1CCC[C@@H](n2nc(-c3ccc(Oc4ccccc4)cc3)c3c(N)ncnc32)C1 [ibrutinib]
In short: as §1

[12] = compound: CC(=O)c1cnc2ccc(-c3cc(Cl)c(O)c(Cl)c3)nc2c1N[C@H]1CC[C@H](CN(C)C)CC1
In short: as §1

[13] = compound: CC(C)(C)Cn1c(N)nc2ccc(-c3[nH]c(C(C)(C)C)nc3-c3ccc(F)cc3)nc21 [ralimetinib]
In short: as §1

[14] = compound: CC(C)(O)CC(=O)NCCn1ccc2ncnc(Nc3ccc(Oc4cccc(C(F)(F)F)c4)c(Cl)c3)c21
In short: as §1

[15] = compound: CC(C)C1=C2N=C(C=C(N2N=C1)NCC3=CC=CC=C3)NCCCCCCN
In short: as §1

[16] = compound: CC1=C(C(CC(=O)N1)C2=CC=C(C=C2)C(F)(F)F)C(=O)NC3=C(C=C4C(=C3)C=NN4)F
In short: as §1

[17] = compound: CC1=C(C2=C(C=C1)C(=O)C3=CC=CC=C3N2CCCN)C
In short: as §1

[18] = compound: CC1=C(C=C(C=C1)NC(=O)C2=CC(=CC=C2)C(C)(C)C#N)NC3=CC4=C(C=C3)N=CN(C4=O)C
In short: as §1

[19] = compound: CC1=C(C=C(C=C1)NC(=O)C2=CC(=CC=C2)N(C)C)NC(=O)C3=CC=C(C=C3)O
In short: as §1

[20] = compound: CC1=CC=C(C=C1)SC2=C3C=C(SC3=CN=C2)C(=O)N
In short: as §1

Measured: log2 fold change

FTL (UniProt P02792)
inactive: [1] -0.14 | [2] -0.599 | [3] -0.077 | [4] -0.027 | [5] -0.006 | [6] 0.11 | [7] 0.012 | [8] -0.063 | [9] -0.034 | [10] 0.169 | [11] -0.026 | [12] -0.025 | [13] -0.146 | [14] -0.257 | [15] 0.023 | [16] 0.027 | [17] 0.041 | [18] 0.023 | [19] 0.033 | [20] 0.053

EDC4 (UniProt Q6P2E9)
inactive: [1] 0.002 | [2] -0.026 | [3] -0.022 | [4] 0.001 | [5] 0.006 | [6] -0.001 | [7] -0.02 | [8] -0.015 | [9] 0.014 | [10] 0.013 | [11] -0.001 | [12] 0.001 | [13] 0.028 | [14] -0.009 | [15] -0.011 | [16] 0.004 | [17] -0.006 | [18] 0.006 | [19] 0 | [20] -0.019

GGT7 (UniProt Q9UJ14)
inactive: [1] -0.04 | [2] 0.07 | [3] 0.021 | [4] -0.116 | [5] 0.094 | [6] -0.059 | [7] 0.018 | [8] 0.026 | [9] -0.023 | [10] 0.027 | [11] 0.019 | [12] 0.004 | [13] -0.07 | [14] -0.106 | [15] -0.05 | [16] 0.003 | [17] -0.066 | [18] -0.032 | [19] 0.035 | [20] 0.017

EXOC3 (UniProt O60645)
UniProt O60645, sequence (O60645 whole entry, looked up): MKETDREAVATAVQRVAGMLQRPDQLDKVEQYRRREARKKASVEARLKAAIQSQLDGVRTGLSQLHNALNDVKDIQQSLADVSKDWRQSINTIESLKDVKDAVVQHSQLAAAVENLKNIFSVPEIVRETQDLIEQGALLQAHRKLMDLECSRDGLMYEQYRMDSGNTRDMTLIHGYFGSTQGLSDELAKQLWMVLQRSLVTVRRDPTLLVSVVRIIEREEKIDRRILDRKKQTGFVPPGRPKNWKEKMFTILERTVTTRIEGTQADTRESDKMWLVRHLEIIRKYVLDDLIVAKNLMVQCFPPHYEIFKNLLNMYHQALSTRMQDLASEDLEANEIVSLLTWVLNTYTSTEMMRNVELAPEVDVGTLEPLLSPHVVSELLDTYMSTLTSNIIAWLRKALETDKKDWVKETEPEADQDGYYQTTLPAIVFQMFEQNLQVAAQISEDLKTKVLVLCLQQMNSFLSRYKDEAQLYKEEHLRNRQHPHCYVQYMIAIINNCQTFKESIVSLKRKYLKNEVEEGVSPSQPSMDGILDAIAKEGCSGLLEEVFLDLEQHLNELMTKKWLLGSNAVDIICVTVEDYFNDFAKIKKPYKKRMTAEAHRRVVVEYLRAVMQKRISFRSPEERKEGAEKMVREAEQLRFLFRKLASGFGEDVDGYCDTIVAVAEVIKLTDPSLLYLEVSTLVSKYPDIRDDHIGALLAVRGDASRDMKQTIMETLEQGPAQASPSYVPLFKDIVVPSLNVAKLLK
inactive: [1] 0.033 | [2] 0.027 | [3] 0.006 | [4] 0.033 | [5] 0.039 | [6] 0.011 | [7] -0.04 | [8] 0.018 | [9] -0.001 | [10] 0.013 | [11] -0.029 | [12] -0.012 | [13] 0.025 | [14] 0.048 | [15] 0.025 | [16] 0 | [17] -0.042 | [18] 0.037 | [19] 0.067 | [20] 0.004

FBXO38 (UniProt Q6PIJ6)
UniProt Q6PIJ6, sequence (Q6PIJ6 whole entry, looked up): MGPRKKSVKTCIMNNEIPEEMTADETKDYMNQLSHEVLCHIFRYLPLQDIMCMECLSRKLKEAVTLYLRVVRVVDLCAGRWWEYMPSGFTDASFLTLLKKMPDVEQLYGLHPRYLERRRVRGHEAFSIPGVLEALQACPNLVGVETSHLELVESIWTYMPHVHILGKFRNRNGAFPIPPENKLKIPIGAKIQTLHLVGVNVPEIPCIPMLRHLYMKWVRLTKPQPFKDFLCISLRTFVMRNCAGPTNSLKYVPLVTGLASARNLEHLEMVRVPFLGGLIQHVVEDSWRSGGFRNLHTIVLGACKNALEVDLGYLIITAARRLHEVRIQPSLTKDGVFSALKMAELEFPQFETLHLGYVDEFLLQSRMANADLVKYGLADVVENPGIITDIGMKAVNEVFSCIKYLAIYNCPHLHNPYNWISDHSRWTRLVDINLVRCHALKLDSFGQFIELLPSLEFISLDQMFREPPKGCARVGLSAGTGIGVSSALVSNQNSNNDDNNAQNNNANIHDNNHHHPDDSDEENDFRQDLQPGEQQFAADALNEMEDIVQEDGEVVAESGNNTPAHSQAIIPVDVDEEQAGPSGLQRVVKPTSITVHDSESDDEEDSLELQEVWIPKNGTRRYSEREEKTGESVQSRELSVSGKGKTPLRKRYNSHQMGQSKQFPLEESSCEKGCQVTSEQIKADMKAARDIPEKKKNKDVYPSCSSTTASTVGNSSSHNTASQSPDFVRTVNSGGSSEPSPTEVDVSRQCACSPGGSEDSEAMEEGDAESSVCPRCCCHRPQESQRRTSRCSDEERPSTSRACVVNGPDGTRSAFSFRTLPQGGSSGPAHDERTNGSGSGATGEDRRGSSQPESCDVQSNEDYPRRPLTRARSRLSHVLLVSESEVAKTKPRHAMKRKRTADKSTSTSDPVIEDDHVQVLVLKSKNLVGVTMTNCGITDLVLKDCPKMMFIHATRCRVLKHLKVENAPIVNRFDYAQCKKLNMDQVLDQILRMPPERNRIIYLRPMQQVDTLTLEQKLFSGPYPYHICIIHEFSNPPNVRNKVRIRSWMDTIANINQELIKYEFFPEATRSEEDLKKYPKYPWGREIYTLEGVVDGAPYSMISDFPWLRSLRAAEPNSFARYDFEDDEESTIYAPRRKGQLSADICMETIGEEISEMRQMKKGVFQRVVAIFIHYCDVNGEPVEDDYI
inactive: [1] 0.102 | [2] 0.041 | [3] 0.013 | [4] -0.047 | [5] -0.041 | [6] 0.06 | [7] 0.077 | [8] -0.06 | [9] 0.021 | [10] -0.052 | [11] -0.042 | [12] 0.063 | [13] 0.083 | [14] 0.009 | [15] -0.078 | [16] -0.037 | [17] -0.073 | [18] -0.098 | [19] 0.009 | [20] 0.175

GCN1 (UniProt Q92616)
inactive: [1] 0.048 | [2] 0.066 | [3] -0.086 | [4] 0.022 | [5] 0.054 | [6] 0.026 | [7] -0.016 | [8] -0.008 | [9] 0.003 | [10] 0.008 | [11] 0.016 | [12] 0.008 | [13] 0.064 | [14] 0.028 | [15] -0.031 | [16] -0.016 | [17] -0.01 | [18] 0.008 | [19] 0.075 | [20] 0.026

ERI1 (UniProt Q8IV48)
UniProt Q8IV48, sequence (Q8IV48 whole entry, looked up): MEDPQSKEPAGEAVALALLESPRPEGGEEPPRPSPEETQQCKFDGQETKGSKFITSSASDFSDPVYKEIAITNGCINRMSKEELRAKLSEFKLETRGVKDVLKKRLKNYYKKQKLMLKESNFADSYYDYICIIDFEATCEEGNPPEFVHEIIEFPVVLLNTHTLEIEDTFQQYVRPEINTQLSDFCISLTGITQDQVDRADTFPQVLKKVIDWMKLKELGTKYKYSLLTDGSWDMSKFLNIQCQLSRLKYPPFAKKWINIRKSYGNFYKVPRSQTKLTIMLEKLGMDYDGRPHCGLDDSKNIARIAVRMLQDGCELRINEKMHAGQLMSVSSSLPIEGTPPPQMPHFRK
inactive: [1] -0.015 | [2] 0.073 | [3] -0.009 | [4] 0.019 | [5] -0.028 | [6] 0.134 | [7] -0.03 | [8] -0.009 | [9] -0.036 | [10] -0.111 | [11] -0.037 | [12] 0.022 | [13] -0.035 | [14] 0.085 | [15] 0.084 | [16] -0.05 | [17] 0 | [18] -0.033 | [19] 0.411 | [20] 0.012

FAM83A (UniProt Q86UY5)
UniProt Q86UY5, sequence (Q86UY5 whole entry, looked up): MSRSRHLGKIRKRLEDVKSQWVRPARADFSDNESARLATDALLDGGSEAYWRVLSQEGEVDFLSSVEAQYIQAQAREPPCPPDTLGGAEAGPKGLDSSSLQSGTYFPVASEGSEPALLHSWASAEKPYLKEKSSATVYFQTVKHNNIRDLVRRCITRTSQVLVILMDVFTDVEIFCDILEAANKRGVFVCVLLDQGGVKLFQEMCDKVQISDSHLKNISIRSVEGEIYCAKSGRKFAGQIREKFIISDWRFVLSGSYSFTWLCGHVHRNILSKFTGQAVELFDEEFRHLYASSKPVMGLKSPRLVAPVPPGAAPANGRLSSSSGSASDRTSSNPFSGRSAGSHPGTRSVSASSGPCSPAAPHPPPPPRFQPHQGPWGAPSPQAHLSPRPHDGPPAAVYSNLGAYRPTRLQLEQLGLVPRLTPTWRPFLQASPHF
inactive: [1] 0 | [2] 0.168 | [3] 0.097 | [4] 0.038 | [5] -0.054 | [6] -0.107 | [7] -0.031 | [8] -0.062 | [9] 0.008 | [10] 0.019 | [11] 0.125 | [12] 0.006 | [13] 0.008 | [14] 0.053 | [15] -0.06 | [16] 0.018 | [17] 0.023 | [18] 0.035 | [19] -0.023 | [20] 0.026

ERLIN2 (UniProt O94905)
inactive: [1] -0.028 | [2] 0.051 | [3] -0.1 | [4] -0.002 | [5] -0.047 | [6] -0.019 | [7] -0.031 | [8] -0.039 | [9] 0.006 | [10] -0.013 | [11] 0.033 | [12] -0.028 | [13] 0.026 | [14] -0.023 | [15] -0.023 | [16] -0.012 | [17] -0.031 | [18] -0.016 | [19] 0.066 | [20] -0.014

FAM83D (UniProt Q9H4H8)
UniProt Q9H4H8, sequence (Q9H4H8 whole entry, looked up): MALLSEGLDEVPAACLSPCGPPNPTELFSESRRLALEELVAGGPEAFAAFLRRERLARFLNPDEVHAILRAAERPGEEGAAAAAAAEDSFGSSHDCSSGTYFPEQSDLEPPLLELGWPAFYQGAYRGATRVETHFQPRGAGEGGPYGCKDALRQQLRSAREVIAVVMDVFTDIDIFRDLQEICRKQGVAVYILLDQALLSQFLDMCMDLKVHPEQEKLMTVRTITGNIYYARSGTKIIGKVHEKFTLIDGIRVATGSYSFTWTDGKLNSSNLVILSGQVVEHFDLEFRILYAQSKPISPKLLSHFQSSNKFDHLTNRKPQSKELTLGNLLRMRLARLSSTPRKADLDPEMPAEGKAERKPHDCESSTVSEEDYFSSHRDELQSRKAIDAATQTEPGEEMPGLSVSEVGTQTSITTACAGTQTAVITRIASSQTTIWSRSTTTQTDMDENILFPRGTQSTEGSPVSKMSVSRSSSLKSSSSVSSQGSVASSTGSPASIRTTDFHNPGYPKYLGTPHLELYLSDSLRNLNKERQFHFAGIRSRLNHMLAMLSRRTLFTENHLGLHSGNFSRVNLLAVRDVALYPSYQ
inactive: [1] 0.033 | [2] 0.013 | [3] -0.049 | [4] 0.006 | [5] 0 | [6] -0.009 | [7] -0.003 | [8] -0.005 | [9] -0.004 | [10] 0.019 | [11] 0.028 | [12] 0.031 | [13] 0.041 | [14] -0.018 | [15] 0.013 | [16] 0.038 | [17] -0.098 | [18] -0.032 | [19] 0.031 | [20] 0.017

ENY2 (UniProt Q9NPA8)
UniProt Q9NPA8, sequence (Q9NPA8 whole entry, looked up): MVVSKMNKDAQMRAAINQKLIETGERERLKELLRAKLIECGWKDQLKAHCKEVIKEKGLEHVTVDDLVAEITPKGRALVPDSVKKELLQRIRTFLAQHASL
inactive: [1] 0.033 | [2] 0.03 | [3] -0.015 | [4] 0.002 | [5] -0.026 | [6] 0.043 | [7] 0.081 | [8] 0.104 | [9] -0.087 | [10] -0.019 | [11] 0.161 | [12] 0.038 | [13] -0.021 | [14] 0.057 | [15] 0 | [16] -0.069 | [17] 0.066 | [18] 0.075 | [19] -0.052 | [20] 0.035

EBP (UniProt Q15125)
UniProt Q15125, sequence (Q15125 whole entry, looked up): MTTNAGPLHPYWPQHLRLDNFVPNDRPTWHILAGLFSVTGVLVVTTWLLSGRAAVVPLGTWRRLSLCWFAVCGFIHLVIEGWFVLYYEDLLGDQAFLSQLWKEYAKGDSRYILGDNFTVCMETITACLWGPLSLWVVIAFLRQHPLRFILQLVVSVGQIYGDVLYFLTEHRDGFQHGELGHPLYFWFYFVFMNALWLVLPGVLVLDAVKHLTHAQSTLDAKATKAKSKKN
inactive: [1] 0.055 | [2] 0.015 | [3] -0.073 | [4] -0.068 | [5] 0.01 | [6] -0.03 | [7] -0.128 | [8] 0.008 | [9] 0.047 | [10] 0.086 | [11] -0.023 | [12] 0.002 | [13] 0.004 | [14] -0.022 | [15] 0.02 | [16] 0.01 | [17] -0.025 | [18] -0.016 | [19] -0.152 | [20] 0.005

EIF2AK1 (UniProt Q9BQI3)
inactive: [1] -0.016 | [2] 0.087 | [3] 0.017 | [4] -0.02 | [5] 0.029 | [6] -0.027 | [7] -0.016 | [8] -0.02 | [9] -0.006 | [10] -0.01 | [11] 0.007 | [12] -0.151 | [13] 0.028 | [14] 0.034 | [15] -0.017 | [16] -0.001 | [17] -0.007 | [18] 0.044 | [19] 0.018 | [20] -0.072

FLAD1 (UniProt Q8NFF5)
UniProt Q8NFF5, sequence (Q8NFF5 whole entry, looked up): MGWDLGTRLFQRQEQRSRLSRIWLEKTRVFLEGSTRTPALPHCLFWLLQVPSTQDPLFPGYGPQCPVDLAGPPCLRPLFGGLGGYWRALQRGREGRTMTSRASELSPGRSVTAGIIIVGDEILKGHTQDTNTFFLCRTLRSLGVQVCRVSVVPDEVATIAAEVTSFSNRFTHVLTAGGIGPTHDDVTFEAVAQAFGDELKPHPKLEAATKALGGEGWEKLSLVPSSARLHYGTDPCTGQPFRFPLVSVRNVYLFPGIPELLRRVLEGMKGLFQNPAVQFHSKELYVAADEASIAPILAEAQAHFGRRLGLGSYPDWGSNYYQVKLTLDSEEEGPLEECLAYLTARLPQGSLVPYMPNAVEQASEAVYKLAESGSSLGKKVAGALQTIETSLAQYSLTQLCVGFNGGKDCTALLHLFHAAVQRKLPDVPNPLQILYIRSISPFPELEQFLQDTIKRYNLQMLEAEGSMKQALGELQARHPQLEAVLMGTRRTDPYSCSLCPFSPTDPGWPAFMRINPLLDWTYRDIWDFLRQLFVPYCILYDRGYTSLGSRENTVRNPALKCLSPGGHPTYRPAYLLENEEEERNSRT
inactive: [1] 0.001 | [2] -0.108 | [3] -0.047 | [4] -0.054 | [5] -0.035 | [6] 0.012 | [7] 0.045 | [8] -0.028 | [9] -0.027 | [10] 0.001 | [11] -0.011 | [12] 0.002 | [13] 0.016 | [14] -0.014 | [15] -0.072 | [16] -0.004 | [17] -0.026 | [18] 0.002 | [19] 0.011 | [20] 0.015

EIF3I (UniProt Q13347)
UniProt Q13347, sequence (Q13347 whole entry, looked up): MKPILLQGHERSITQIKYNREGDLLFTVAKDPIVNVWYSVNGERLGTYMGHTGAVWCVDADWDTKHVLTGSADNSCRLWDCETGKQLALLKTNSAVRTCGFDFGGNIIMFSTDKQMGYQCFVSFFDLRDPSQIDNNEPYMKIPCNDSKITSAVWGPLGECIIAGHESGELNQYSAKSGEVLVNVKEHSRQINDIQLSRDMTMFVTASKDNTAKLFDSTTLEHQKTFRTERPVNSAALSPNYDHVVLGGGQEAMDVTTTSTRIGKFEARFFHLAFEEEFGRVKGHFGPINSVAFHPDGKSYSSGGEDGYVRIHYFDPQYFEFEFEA
inactive: [1] 0.013 | [2] 0.033 | [3] -0.029 | [4] 0.001 | [5] 0.022 | [6] 0 | [7] -0.026 | [8] 0.004 | [9] -0.007 | [10] -0.039 | [11] 0.018 | [12] -0.019 | [13] 0.035 | [14] 0.046 | [15] 0.032 | [16] 0.003 | [17] 0.013 | [18] 0.009 | [19] 0.056 | [20] 0.022

FKBP8 isoform 2 (UniProt Q14318)
UniProt Q14318, sequence (Q14318 whole entry, looked up): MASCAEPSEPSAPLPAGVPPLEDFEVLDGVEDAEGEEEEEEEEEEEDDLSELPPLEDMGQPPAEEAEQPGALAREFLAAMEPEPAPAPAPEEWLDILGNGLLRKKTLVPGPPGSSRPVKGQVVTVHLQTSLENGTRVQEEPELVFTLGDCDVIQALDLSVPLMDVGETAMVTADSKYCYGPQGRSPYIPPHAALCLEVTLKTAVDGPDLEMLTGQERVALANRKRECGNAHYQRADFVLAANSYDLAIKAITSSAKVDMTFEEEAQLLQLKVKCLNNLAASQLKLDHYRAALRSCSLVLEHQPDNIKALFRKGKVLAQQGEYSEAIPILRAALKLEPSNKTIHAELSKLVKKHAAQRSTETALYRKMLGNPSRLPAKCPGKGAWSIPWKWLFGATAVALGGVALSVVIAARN
inactive: [1] -0.011 | [2] 0.041 | [3] 0.012 | [4] 0.002 | [5] -0.005 | [6] 0.01 | [7] 0 | [8] -0.054 | [9] 0.001 | [10] 0.008 | [11] 0.022 | [12] -0.016 | [13] 0.018 | [14] -0.017 | [15] 0.027 | [16] -0.041 | [17] 0.024 | [18] 0.034 | [19] 0.007 | [20] -0.053
